{"source": "PubChem BioAssay (Tox21)", "note": "Records with an inconclusive call do not appear. The source made the active and inactive calls. The call rests on the fitted dose curve; in most records, active means well fitted cell-killing curve with a large enough effect in the repeat runs; inconclusive means weak or mixed curves, or effect the other way; inactive means no such curve, though single readings can be large or run the other way."}
{"assay": "qHTS assay to identify small molecule antagonists of the progesterone receptor (PR) signaling pathway - cell viability counter screen (AID 1346798); further: nearly all actives have a fitted effect of over 50% in size", "details": "PR-UAS-bla HEK293T viability, CellTiter-Glo luminescence, 16 h; series mostly up to 92.4 µM", "description": "National Center for Advancing Translational Sciences [NCATS]\nNIH Chemical Genomics Center [NCGC]\nU.S. Environmental Protection Agency [EPA]\nNational Institutes of Environmental Health Sciences [NIEHS]\nNational Toxicology Program [NTP]\nU.S. Food and Drug Administration [FDA]\nProgesterone receptor (PR), a nuclear hormone receptor, plays an important role in development, metabolic homeostasis and reproduction. It is activated by the steroid hormone progesterone. Endocrine disrupting chemicals (EDCs) and their interactions with steroid hormone receptors like PR causes disruption of normal endocrine function. To identify the compounds that inhibit PR signaling, a PR-UAS-bla GripTite cell line i.e. PR-UAS-bla HEK293T (Invitrogen, Carlsbad, CA, USA) containing a beta-lactamase reporter gene under the control of an UAS response element was used to screen Tox21 10K compound library. The cytotoxicity of the Tox21 compound library against the PR-bla cell line was tested in parallel by measuring the cell viability using CellTiter-Glo assay in the same wells.\nTox21 Assay Protocol Summary:\nPR-UAS-bla HEK293T cells were dispensed at 3,000 cells/4 uL of assay medium containing 2% charcoal stripped FBS per well into black wall/clear-bottom 1536-well plates using a Multidrop Combi (ThermoFisher Scientific, Waltham, MA) dispenser. After the assay plates were incubated at a 37C and 5% CO2 for 4 hr, 23 nL of compounds dissolved in DMSO, positive controls or DMSO only was transferred to the assay plate by a Pintool station (Kalypsys, San Diego, CA), followed by addition of 1 uL of R5020 in assay medium using a Flying Reagent Dispenser (FRD, Aurora Discovery, San Diego, CA). The plates were incubated at 37C and 5% CO2 for 16 hr. Then 1 uL of LiveBLAzer B/G FRET substrate was added using a Flying Reagent Dispenser, the plates were incubated at room temperature for 2 hours, and fluorescence intensity was measured by an Envision plate reader (PerkinElmer, Shelton, CT). For cell viability readout that measures cytotoxicity, 4 uL/well of CellTiter-Glo reagent was added into the assay plates using a FRD. After 30 min incubation at room temperature, the luminescence intensity in the plates was measured using a ViewLux (PerkinElmer) plate reader."}
{"smiles": "CC1(C)CC(N)CC(C)(CN)C1", "note": "(stereo not given)", "outcome": "inactive"}
{"smiles": "COc1ccc(OC)cc1", "outcome": "inactive"}
{"smiles": "CCCCCCCCCCCC(=O)OC", "outcome": "inactive"}
{"smiles": "CCOC(=O)c1ccc(N)cc1", "outcome": "inactive"}
{"smiles": "C=C(C)[C@H]1CC=C(C)C(=O)C1", "outcome": "inactive"}
{"smiles": "CNC(=S)N(C)C", "outcome": "inactive"}
{"smiles": "O=S(=O)(O)c1ccc(N=Nc2c(O)ccc3cc(S(=O)(=O)O)ccc23)cc1", "outcome": "inactive"}
{"smiles": "C=Cc1ccc(C)cc1", "outcome": "inactive"}
{"smiles": "NC(=S)NNC(N)=S", "outcome": "inactive"}
{"smiles": "CCNc1cccc(C)c1", "outcome": "inactive"}
{"smiles": "CC(C)OP(=O)(CP(=O)(OC(C)C)OC(C)C)OC(C)C", "outcome": "inactive"}
{"smiles": "C=CC[N+](C)(C)CC=C", "outcome": "inactive"}
{"smiles": "NCCNCCN", "outcome": "inactive"}
{"smiles": "CC(=O)OCc1ccco1", "outcome": "inactive"}
{"smiles": "Brc1ccc(Br)c(Br)c1", "outcome": "inactive"}
{"smiles": "COc1cc(OC)c(C(=O)CCCN2CCCC2)c(OC)c1", "outcome": "inactive"}
{"smiles": "CC(=O)c1ccc(O)cc1", "outcome": "inactive"}
{"smiles": "CCCCCCCC=O", "outcome": "inactive"}
{"smiles": "C=CC(=O)OCCC(=O)O", "outcome": "inactive"}
{"smiles": "CC(C)CC(=O)CC(C)CC(C)C", "note": "(stereo not given)", "outcome": "inactive"}
{"smiles": "O=C(O)c1ccc(S(=O)(=O)N(Cl)Cl)cc1", "outcome": "inactive"}
{"smiles": "O=C(O)c1ccccc1C(=O)O", "outcome": "inactive"}
{"smiles": "CC1(C)NC(=O)NC1=O", "outcome": "inactive"}
{"smiles": "CCCCCC(=O)O", "outcome": "inactive"}
{"smiles": "C=C(C)C(=O)OCC(C)C", "outcome": "inactive"}
{"smiles": "CCCCOC(=O)c1ccc(N)cc1", "outcome": "inactive"}
{"smiles": "Clc1ccccn1", "outcome": "inactive"}
{"smiles": "CC(CCO)CC(C)(C)C", "note": "(stereo not given)", "outcome": "inactive"}
{"smiles": "CC(=O)CCC=C(C)C", "outcome": "inactive"}
{"smiles": "COc1ccc(CCC(C)=O)cc1", "outcome": "inactive"}
{"smiles": "O=C(O)c1ccc(C(=O)O)c(C(=O)O)c1", "outcome": "inactive"}
{"smiles": "CC(=O)CC(C)(C)O", "outcome": "inactive"}
{"smiles": "NCCN1CCNCC1", "outcome": "inactive"}
{"smiles": "Cc1ccc(C(C)C)c(O)c1", "outcome": "inactive"}
{"smiles": "O=C1CCCC1", "outcome": "inactive"}
{"smiles": "COc1ccccc1OCC(O)CO", "note": "(stereo not given)", "outcome": "inactive"}
{"smiles": "Nc1ccc(Cl)c(N)c1", "outcome": "inactive"}
{"smiles": "CC(=O)Oc1ccc(C)cc1", "outcome": "inactive"}
{"smiles": "COc1ccc(N)c(C)c1", "outcome": "inactive"}
{"smiles": "CCCCC(C=O)CC", "note": "(stereo not given)", "outcome": "inactive"}
